Assay results as given in publication PMC7862700, “An all-to-all approach to the identification of sequence-specific readers for epigenetic DNA modifications on cytosine”.

How the values were obtained:
Experiment in all cases: DAPPL (digital affinity profiling via proximity ligation, sequencing); 10 mM Tris-HCl pH 7.5, 50 mM NaCl, 1 mM DTT, 4% glycerol, room temperature, 30 min; GST-TFs on glutathione beads, 16-mer random dsDNA library, 0.1% formaldehyde crosslink after washing; high values mean tight binding
[1] = biological target: T1, FLI1 (Homo sapiens, UniProt Q01543 1-452); details: protein: recombinant; tags: N-terminal GST; dsDNA, one strand shown
T1 sequence: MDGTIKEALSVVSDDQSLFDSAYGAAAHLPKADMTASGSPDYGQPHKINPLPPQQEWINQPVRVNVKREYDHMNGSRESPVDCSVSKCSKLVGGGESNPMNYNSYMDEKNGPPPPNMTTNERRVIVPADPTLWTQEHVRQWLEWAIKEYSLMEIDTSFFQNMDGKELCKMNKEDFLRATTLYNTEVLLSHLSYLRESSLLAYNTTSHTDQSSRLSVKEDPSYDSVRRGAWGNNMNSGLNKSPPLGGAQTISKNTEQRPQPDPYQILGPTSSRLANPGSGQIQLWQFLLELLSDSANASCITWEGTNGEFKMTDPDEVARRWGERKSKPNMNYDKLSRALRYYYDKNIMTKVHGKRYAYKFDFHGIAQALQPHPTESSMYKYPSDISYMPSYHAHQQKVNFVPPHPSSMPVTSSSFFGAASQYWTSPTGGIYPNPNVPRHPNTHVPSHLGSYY
Procedure, shortened: (§1)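 Binding signal is each hexamer's read frequency for a factor divided by its frequency in the tag-only sample. The factors were GST-fused human transcription factors from yeast, captured on glutathione beads, DNA-barcoded and pooled with that sample. Pools were incubated with 200 nmole of a random double-stranded 16-mer DNA library in Tris/NaCl/DTT/glycerol buffer at room temperature for 30 min, then washed, crosslinked with 0.1% formaldehyde, proximity-ligated with BsaI/T4 ligase (1 h, 37 °C), PCR-amplified and sequenced on an Illumina NextSeq500.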

[2] = biological target: T2, ELK1 (Homo sapiens, UniProt P19419 1-428); details: protein: recombinant; tags: N-terminal GST; dsDNA, one strand shown
T2 sequence: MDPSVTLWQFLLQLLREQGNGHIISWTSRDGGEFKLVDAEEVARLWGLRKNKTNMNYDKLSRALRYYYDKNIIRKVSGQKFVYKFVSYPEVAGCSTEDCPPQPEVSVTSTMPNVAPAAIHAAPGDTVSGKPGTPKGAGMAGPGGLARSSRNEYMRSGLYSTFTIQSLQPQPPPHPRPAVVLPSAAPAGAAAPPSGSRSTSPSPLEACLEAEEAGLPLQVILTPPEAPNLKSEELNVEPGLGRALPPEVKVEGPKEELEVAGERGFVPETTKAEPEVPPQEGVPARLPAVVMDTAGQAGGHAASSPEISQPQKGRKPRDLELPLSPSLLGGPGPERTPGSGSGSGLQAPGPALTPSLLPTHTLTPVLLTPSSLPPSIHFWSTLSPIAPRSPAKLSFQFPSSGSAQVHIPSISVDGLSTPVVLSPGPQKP
Procedure, shortened: as §1

[3] = biological target: T3, GABPA (Homo sapiens, UniProt Q06546 1-454); details: protein: recombinant; tags: N-terminal GST; dsDNA, one strand shown
T3 sequence: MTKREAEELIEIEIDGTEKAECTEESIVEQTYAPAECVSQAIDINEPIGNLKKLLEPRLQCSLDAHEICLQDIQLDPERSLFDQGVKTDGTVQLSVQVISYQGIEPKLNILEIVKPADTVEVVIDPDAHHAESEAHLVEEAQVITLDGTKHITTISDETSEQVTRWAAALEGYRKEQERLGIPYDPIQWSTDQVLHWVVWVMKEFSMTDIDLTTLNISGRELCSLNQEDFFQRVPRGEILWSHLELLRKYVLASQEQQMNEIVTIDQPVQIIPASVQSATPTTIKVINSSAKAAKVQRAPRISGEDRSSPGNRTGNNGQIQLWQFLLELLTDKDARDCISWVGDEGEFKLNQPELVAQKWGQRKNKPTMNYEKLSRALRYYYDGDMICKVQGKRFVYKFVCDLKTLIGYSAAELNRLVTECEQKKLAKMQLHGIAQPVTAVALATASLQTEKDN
Procedure, shortened: as §1

[4] = biological target: T4, ERG (Homo sapiens, UniProt P11308 1-479); details: protein: recombinant; tags: N-terminal GST; dsDNA, one strand shown
T4 sequence: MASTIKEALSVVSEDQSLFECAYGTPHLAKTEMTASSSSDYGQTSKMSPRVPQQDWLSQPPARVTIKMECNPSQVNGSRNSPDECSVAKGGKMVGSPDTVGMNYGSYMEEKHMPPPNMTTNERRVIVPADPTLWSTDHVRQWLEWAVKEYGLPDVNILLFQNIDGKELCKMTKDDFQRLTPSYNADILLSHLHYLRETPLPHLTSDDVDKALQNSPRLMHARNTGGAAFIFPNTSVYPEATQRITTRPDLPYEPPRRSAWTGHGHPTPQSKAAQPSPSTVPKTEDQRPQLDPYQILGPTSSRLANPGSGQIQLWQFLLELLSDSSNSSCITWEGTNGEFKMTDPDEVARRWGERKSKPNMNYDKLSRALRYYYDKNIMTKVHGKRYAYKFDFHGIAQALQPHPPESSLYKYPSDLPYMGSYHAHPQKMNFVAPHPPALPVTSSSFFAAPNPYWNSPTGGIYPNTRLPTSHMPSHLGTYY
Procedure, shortened: as §1

[5] = biological target: ELF1 (Homo sapiens, UniProt P32519 1-619); details: protein: recombinant; tags: N-terminal GST; dsDNA, one strand shown
Procedure, shortened: as §1

[6] = biological target: T5, EHF (Homo sapiens, UniProt Q9NZC4 1-300); details: protein: recombinant; tags: N-terminal GST; dsDNA, one strand shown
T5 sequence: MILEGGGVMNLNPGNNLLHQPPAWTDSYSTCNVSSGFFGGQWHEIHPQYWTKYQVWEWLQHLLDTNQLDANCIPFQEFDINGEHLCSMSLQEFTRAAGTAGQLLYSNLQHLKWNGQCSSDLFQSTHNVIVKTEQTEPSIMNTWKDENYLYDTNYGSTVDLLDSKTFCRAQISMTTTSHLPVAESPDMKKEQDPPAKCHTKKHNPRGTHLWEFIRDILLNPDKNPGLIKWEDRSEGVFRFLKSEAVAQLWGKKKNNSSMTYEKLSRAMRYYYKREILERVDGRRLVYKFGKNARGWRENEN
Procedure, shortened: as §1

[7] = biological target: SPI1 (Homo sapiens, UniProt P17947 1-270); details: protein: recombinant; tags: N-terminal GST; dsDNA, one strand shown
Procedure, shortened: as §1

[8] = biological target: SPIB (Homo sapiens, UniProt Q01892 1-262); details: protein: recombinant; tags: N-terminal GST; dsDNA, one strand shown
Procedure, shortened: as §1

[9] = biological target: T6, ELK3 (Homo sapiens, UniProt P41970 1-407); details: protein: recombinant; tags: N-terminal GST; dsDNA, one strand shown
T6 sequence: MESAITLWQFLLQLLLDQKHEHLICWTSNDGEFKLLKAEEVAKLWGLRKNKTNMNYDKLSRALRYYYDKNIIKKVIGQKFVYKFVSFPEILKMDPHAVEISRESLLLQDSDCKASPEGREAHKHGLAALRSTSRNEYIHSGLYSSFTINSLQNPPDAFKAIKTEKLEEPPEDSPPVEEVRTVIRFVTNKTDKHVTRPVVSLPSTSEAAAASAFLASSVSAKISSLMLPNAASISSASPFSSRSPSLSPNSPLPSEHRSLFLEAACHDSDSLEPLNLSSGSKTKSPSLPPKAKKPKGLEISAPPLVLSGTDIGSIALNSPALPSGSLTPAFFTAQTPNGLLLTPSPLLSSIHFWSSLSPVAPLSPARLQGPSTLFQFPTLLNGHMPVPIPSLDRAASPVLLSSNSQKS
Procedure, shortened: as §1

[10] = biological target: T7, FEV (Homo sapiens, UniProt Q99581 1-238); details: protein: recombinant; tags: N-terminal GST; dsDNA, one strand shown
T7 sequence: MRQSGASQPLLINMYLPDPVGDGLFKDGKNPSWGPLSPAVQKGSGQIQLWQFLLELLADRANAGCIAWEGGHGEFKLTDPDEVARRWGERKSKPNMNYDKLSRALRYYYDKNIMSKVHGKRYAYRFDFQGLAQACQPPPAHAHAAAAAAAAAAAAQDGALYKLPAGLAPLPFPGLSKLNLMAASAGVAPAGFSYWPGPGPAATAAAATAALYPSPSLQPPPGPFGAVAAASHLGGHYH
Procedure, shortened: as §1

[11] = biological target: ETV5 (Homo sapiens, UniProt P41161 1-510); details: protein: recombinant; tags: N-terminal GST; dsDNA, one strand shown
Procedure, shortened: as §1

[12] = biological target: HSF1 (Homo sapiens, UniProt Q00613 1-529); details: protein: recombinant; tags: N-terminal GST; chain copies: 3; dsDNA, one strand shown
Procedure, shortened: as §1

[13] = biological target: T8, SPIC (Homo sapiens, UniProt Q8N5J4 1-248); details: protein: recombinant; tags: N-terminal GST; dsDNA, one strand shown
T8 sequence: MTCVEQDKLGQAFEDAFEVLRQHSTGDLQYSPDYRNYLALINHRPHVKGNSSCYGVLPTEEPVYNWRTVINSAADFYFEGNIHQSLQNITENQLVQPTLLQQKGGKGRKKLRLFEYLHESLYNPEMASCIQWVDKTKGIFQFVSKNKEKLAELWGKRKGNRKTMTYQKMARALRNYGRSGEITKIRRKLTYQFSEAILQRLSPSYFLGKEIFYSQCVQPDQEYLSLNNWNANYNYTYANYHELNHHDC
Procedure, shortened: as §1

[14] = biological target: ELF4 (Homo sapiens, UniProt Q99607 1-663); details: protein: recombinant; tags: N-terminal GST; dsDNA, one strand shown
Procedure, shortened: as §1

[15] = biological target: T9, ELK4 (Homo sapiens, UniProt P28324-2 1-405); details: protein: recombinant; tags: N-terminal GST; dsDNA, one strand shown
T9 sequence: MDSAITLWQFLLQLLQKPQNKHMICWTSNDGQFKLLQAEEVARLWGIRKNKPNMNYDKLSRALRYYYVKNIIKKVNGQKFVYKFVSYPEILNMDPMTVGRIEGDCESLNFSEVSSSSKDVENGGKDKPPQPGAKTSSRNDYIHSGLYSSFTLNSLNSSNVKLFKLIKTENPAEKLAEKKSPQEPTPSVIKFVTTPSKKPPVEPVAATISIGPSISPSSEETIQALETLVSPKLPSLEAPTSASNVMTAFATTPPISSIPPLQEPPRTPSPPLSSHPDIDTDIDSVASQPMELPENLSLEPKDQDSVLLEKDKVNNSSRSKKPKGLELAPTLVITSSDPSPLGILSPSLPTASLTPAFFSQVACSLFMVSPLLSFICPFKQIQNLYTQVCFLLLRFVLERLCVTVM
Procedure, shortened: as §1

[16] = biological target: T10, ETV2 (Homo sapiens, UniProt O00321 1-342); details: protein: recombinant; tags: N-terminal GST; dsDNA, one strand shown
T10 sequence: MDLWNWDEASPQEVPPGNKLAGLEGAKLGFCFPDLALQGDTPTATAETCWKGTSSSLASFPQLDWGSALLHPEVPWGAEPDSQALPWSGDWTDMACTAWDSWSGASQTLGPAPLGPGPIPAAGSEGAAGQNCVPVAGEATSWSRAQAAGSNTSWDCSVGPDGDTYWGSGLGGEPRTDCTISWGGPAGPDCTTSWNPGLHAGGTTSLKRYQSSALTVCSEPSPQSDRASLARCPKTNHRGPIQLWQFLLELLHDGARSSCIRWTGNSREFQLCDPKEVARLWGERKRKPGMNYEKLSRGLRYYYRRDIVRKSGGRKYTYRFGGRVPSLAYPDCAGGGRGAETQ
Procedure, shortened: as §1

[17] = biological target: T11, ELF3 (Homo sapiens, UniProt P78545 1-371); details: protein: recombinant; tags: N-terminal GST; dsDNA, one strand shown
T11 sequence: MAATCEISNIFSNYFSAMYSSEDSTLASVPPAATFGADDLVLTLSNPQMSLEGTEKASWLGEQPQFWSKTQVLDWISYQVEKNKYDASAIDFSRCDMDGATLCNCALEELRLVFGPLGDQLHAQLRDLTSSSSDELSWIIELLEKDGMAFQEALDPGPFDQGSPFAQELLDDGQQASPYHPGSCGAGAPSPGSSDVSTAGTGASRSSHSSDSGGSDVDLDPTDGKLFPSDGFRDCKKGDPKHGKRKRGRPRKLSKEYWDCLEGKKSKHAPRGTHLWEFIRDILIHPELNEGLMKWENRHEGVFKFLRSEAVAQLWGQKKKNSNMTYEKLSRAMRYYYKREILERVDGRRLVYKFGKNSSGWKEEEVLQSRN
Procedure, shortened: as §1

[18] = biological target: CRX (Homo sapiens, UniProt O43186 1-299); details: protein: recombinant; tags: N-terminal GST; dsDNA, one strand shown
Procedure, shortened: as §1

[19] = biological target: ETV1 (Homo sapiens, UniProt P50549 1-477); details: protein: recombinant; tags: N-terminal GST; dsDNA, one strand shown
Procedure, shortened: as §1

Sequence of ELF4 (Q99607 whole entry): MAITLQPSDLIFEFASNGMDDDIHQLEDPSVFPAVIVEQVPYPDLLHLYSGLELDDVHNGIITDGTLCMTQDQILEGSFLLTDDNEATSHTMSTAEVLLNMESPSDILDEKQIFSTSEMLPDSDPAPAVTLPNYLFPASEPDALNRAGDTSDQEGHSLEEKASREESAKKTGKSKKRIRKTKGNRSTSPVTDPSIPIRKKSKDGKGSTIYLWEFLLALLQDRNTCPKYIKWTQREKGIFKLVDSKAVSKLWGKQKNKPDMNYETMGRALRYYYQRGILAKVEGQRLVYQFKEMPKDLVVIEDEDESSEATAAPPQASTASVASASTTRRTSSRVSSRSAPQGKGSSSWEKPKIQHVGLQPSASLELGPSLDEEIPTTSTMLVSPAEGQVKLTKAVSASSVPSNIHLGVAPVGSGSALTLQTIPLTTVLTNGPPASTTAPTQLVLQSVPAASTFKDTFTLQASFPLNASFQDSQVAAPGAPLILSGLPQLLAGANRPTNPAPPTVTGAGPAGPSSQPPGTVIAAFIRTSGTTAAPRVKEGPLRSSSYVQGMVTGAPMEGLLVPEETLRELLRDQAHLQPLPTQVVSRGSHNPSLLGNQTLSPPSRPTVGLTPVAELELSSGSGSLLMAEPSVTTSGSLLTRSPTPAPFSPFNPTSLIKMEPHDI
Sequence of ETV1 (P50549 whole entry): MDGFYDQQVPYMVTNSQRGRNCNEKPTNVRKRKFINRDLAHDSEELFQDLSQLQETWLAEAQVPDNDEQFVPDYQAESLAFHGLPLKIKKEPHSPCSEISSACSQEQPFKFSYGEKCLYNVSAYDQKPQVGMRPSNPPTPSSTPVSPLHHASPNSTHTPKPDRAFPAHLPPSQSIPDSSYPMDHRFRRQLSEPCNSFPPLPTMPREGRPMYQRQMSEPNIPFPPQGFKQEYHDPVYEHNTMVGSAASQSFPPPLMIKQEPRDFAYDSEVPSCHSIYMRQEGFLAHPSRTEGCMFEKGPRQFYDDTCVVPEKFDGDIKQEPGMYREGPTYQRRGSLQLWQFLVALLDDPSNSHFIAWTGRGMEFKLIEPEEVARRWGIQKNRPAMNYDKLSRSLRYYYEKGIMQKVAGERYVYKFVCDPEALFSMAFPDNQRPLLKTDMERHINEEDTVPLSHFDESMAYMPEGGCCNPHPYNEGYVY
Sequence of ETV5 (P41161 whole entry): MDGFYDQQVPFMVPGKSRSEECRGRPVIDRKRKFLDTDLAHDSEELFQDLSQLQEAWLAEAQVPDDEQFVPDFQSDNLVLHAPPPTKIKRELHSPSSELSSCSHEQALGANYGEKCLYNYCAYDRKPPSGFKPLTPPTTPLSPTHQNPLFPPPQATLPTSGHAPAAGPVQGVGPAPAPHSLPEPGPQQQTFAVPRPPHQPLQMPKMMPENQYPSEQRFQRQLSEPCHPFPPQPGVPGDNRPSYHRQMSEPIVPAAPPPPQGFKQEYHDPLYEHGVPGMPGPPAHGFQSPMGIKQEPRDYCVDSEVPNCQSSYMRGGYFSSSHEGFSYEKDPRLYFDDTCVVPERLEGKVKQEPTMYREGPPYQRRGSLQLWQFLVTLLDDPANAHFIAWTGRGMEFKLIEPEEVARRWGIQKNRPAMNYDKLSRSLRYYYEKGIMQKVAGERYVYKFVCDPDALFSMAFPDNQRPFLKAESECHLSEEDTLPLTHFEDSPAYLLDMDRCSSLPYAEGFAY
Sequence of ELF1 (P32519 whole entry): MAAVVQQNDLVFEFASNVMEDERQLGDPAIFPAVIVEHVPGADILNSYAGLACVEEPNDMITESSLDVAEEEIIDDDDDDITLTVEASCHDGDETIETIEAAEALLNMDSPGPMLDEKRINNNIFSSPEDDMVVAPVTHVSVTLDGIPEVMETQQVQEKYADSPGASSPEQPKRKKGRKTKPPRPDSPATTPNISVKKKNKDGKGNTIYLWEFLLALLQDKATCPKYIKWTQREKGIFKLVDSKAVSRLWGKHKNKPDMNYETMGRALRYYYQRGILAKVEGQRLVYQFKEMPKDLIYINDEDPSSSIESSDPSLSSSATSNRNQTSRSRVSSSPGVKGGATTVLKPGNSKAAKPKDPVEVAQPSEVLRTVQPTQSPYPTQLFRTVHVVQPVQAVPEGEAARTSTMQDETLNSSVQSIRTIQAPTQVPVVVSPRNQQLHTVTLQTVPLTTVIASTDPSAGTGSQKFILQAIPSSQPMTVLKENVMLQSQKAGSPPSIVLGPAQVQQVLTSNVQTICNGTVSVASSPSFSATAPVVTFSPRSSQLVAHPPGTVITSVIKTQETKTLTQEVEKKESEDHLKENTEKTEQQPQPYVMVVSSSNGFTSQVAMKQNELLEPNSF
Sequence of CRX (O43186 whole entry): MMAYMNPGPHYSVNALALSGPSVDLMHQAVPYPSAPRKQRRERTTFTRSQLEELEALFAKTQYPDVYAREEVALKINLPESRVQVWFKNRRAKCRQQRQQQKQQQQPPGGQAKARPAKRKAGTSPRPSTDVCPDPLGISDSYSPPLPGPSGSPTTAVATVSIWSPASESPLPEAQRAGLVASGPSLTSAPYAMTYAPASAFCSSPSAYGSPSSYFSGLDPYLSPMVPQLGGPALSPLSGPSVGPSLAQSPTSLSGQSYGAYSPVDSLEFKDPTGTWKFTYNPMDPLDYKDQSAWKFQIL
Sequence of HSF1 (Q00613 whole entry): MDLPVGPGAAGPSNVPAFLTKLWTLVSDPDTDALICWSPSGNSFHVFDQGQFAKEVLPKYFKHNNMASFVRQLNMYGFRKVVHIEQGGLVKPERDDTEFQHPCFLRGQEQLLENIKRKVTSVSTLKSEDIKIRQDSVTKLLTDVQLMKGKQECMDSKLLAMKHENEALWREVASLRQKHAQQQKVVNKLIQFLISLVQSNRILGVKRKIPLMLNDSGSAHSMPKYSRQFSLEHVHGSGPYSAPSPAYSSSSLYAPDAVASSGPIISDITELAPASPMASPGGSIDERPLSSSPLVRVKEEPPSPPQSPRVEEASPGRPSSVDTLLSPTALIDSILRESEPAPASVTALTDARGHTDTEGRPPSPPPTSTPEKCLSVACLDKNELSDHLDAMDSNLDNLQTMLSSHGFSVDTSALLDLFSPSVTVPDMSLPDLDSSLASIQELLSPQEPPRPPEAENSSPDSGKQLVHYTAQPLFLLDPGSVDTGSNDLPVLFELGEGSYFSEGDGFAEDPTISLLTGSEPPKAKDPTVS
Sequence of SPIB (Q01892 whole entry): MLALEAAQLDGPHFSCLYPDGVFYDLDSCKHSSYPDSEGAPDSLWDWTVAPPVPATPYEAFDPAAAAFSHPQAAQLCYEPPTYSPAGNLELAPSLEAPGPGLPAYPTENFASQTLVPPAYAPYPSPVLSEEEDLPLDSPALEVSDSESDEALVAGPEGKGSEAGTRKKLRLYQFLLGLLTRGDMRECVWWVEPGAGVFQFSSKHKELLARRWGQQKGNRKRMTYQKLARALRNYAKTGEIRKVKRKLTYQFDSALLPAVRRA

With TTTCAA the binding signal [1] was 1.24 fold enrichment (6-mer frequency, TF over GST control), the binding signal [2] was 1.23 fold enrichment (6-mer frequency, TF over GST control) and the binding signal [3] was 1.31 fold enrichment (6-mer frequency, TF over GST control). The binding signal [4] was 1.25 fold enrichment (6-mer frequency, TF over GST control), the binding signal [5] was 1.3 fold enrichment (6-mer frequency, TF over GST control) and the binding signal [6] was 1.3 fold enrichment (6-mer frequency, TF over GST control). The binding signal [7] was 1.32 fold enrichment (6-mer frequency, TF over GST control), the binding signal [8] was 1.37 fold enrichment (6-mer frequency, TF over GST control) and the binding signal [9] was 1.33 fold enrichment (6-mer frequency, TF over GST control). The binding signal [10] was 1.34 fold enrichment (6-mer frequency, TF over GST control), the binding signal [11] was 1.29 fold enrichment (6-mer frequency, TF over GST control) and the binding signal [12] was 1.23 fold enrichment (6-mer frequency, TF over GST control). The binding signal [13] was 1.33 fold enrichment (6-mer frequency, TF over GST control), the binding signal [14] was 1.34 fold enrichment (6-mer frequency, TF over GST control) and the binding signal [15] was 1.29 fold enrichment (6-mer frequency, TF over GST control). For the same sequence, the binding signal [16] was 1.32 fold enrichment (6-mer frequency, TF over GST control), the binding signal [17] was 1.33 fold enrichment (6-mer frequency, TF over GST control) and the binding signal [18] was 1.34 fold enrichment (6-mer frequency, TF over GST control). For the same sequence, the binding signal [19] was 1.33 fold enrichment (6-mer frequency, TF over GST control).
